In the supplement of paper PMC11732987, “Enantioselective OTUD7B fragment discovery through chemoproteomics screening and high-throughput optimisation” (Communications Chemistry, 2025):

Legend:
Assay in all cases: log2 ratio of Biotin-Ahx-Ub-VS probe labelling (fragment/DMSO); higher = less target engagement (more negative = stronger competition), active = hit call of the paper (q ≤ 0.05, log2 ratio ≤ -1)
Details in all cases: compound concentration: 200 uM; treatment time: 3 h
[1] = molecular target: T1, ALG13 (UniProt Q9NP73)
T1 sequence (whole entry): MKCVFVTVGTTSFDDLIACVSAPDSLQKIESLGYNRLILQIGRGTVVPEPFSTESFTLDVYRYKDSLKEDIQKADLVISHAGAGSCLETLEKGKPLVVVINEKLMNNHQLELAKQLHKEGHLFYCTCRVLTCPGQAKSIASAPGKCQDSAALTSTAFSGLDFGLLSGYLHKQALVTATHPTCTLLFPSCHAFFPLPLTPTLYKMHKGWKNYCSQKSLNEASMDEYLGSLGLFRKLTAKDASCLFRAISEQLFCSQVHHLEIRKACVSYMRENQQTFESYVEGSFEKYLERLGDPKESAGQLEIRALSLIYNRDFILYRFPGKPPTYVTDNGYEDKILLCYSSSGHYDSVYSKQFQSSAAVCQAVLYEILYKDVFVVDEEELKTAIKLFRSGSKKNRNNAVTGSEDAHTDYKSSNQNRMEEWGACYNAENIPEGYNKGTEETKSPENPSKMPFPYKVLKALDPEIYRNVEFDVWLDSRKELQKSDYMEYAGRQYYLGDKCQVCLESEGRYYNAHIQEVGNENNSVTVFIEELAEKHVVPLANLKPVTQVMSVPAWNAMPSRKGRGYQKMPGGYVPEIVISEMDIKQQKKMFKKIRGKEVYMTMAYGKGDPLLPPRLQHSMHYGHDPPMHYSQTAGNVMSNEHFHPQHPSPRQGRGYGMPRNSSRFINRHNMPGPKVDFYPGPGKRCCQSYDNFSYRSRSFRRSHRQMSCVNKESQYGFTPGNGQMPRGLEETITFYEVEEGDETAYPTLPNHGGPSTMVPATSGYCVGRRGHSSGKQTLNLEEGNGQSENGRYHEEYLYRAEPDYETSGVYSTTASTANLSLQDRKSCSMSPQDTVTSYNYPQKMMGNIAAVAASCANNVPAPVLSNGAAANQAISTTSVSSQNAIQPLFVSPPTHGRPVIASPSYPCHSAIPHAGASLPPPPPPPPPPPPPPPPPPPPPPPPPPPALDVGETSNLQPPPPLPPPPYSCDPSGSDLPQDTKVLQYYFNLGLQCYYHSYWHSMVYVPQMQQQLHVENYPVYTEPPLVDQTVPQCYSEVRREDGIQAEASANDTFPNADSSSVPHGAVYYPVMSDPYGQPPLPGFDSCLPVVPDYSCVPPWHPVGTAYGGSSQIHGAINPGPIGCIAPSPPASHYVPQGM
Summary of the method: (§1)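 Using Biotin-Ahx-Ub-VS at 0.5 µM final for 1 h, DUBs were labelled in HEK293T lysate (495 µg per sample) that had first been treated in triplicate with fragment at 200 µM or vehicle for 3 h. NeutrAvidin enrichment, LysC and trypsin digestion and diaPASEF LC-MS/MS followed. Spectronaut label-free quantities were global-median-normalised. Values are average log2 fragment/vehicle ratios by unpaired t-test, using proteins with ≥2 unique peptides.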

[2] = molecular target: ATXN3 (UniProt P54252)
Chain of ATXN3 (P54252 whole entry): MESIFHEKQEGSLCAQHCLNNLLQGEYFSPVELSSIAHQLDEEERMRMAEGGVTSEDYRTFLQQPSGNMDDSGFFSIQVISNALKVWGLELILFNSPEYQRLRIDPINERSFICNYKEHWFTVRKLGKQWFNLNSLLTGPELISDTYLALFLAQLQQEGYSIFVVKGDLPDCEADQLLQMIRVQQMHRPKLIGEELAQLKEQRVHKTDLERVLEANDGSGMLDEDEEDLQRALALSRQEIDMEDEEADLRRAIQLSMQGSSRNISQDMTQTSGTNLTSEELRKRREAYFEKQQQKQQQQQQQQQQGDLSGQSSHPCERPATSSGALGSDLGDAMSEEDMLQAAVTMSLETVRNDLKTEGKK
Summary of the method: as §1

[3] = molecular target: T2, BAP1 (UniProt Q92560)
T2 sequence (whole entry): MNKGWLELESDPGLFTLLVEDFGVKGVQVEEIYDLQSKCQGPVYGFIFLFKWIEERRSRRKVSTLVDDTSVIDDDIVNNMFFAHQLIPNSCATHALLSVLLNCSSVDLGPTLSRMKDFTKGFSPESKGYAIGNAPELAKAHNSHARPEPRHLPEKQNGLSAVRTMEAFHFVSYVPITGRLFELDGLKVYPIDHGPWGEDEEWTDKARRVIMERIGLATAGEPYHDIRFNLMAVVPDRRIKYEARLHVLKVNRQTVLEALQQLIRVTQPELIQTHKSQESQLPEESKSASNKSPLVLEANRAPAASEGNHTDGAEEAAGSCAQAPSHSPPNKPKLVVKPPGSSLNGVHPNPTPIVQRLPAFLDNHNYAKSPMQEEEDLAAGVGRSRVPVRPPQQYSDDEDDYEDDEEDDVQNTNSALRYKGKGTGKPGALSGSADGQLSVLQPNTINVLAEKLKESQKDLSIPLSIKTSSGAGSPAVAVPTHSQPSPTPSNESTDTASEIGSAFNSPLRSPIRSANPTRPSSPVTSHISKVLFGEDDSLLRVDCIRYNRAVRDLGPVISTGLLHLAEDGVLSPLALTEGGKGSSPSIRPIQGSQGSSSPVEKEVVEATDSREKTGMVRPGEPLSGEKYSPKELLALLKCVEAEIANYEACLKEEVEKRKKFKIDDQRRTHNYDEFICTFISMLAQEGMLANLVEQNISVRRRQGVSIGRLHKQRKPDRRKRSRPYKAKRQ
Summary of the method: as §1

[4] = molecular target: EIF3F (UniProt O00303)
Chain of EIF3F (O00303 whole entry): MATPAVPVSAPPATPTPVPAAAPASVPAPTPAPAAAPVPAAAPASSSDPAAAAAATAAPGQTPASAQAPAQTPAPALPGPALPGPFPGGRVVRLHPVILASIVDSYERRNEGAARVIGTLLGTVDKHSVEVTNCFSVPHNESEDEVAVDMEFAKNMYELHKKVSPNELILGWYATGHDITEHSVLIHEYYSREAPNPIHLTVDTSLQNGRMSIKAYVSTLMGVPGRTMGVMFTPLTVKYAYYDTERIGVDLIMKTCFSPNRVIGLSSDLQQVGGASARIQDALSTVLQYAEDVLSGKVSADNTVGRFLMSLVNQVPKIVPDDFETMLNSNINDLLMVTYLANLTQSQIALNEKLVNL
Summary of the method: as §1

[5] = molecular target: EIF3H (UniProt O15372)
Chain of EIF3H (O15372 whole entry): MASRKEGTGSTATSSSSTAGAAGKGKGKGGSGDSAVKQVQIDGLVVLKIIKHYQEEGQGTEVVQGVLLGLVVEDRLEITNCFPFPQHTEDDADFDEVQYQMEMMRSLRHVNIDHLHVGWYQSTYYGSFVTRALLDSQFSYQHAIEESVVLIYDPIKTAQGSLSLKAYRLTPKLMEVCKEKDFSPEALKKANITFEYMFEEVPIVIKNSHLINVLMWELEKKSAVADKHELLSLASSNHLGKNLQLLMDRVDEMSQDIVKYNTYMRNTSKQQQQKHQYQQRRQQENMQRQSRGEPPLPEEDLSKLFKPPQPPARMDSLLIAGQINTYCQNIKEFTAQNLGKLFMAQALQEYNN
Summary of the method: as §1

[6] = molecular target: T3, FAM105A (UniProt Q9NUU6)
T3 sequence (whole entry): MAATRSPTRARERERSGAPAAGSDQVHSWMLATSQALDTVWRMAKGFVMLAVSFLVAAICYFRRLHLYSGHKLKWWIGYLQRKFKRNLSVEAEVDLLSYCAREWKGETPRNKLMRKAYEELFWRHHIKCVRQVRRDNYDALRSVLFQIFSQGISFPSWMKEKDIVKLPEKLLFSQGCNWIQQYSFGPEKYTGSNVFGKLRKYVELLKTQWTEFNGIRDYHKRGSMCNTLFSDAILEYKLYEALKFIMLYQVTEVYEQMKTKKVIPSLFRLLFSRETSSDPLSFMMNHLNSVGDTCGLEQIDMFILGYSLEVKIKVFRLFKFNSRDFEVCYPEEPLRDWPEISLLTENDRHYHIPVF
Summary of the method: as §1

[7] = molecular target: OTUB1 (UniProt Q96FW1)
Chain of OTUB1 (Q96FW1 whole entry): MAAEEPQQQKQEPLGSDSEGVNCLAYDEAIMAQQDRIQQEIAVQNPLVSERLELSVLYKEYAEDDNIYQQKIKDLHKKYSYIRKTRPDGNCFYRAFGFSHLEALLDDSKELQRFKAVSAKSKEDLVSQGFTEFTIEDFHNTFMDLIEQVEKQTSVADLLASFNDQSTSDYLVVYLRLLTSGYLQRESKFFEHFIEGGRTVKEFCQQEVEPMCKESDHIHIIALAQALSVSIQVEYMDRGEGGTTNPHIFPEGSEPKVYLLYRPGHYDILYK
Summary of the method: as §1

[8] = molecular target: T4, OTUD4 (UniProt Q01804)
T4 sequence (whole entry): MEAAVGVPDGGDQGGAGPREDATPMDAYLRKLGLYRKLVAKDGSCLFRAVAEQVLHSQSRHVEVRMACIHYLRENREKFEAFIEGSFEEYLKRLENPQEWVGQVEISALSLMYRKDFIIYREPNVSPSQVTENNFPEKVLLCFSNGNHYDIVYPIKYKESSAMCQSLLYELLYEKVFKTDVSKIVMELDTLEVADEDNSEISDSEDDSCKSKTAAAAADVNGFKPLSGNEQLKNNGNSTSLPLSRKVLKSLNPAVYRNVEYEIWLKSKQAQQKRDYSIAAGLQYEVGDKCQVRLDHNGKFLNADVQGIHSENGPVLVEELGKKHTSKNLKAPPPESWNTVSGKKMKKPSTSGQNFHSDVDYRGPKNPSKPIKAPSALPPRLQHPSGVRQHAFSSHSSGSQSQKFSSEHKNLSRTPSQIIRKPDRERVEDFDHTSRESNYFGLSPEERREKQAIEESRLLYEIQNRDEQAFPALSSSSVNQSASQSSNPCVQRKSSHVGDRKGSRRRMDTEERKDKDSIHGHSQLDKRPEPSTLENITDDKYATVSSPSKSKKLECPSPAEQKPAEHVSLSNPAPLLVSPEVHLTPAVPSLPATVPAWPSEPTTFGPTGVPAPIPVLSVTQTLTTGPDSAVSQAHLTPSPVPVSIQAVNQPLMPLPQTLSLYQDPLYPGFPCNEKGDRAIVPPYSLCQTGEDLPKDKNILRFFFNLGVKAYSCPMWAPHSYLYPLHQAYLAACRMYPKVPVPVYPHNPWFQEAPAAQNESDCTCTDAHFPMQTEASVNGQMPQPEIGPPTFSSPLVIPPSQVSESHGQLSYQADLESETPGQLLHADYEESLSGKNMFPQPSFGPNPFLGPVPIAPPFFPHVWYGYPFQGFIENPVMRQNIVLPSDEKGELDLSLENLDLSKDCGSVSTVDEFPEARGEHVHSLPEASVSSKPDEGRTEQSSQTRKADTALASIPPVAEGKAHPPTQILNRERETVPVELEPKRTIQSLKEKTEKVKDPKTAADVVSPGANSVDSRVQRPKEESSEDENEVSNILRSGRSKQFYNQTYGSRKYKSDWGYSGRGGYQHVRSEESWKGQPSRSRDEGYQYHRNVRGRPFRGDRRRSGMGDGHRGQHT
Summary of the method: as §1

[9] = molecular target: T5, OTUD5 (UniProt Q96G74)
T5 sequence (whole entry): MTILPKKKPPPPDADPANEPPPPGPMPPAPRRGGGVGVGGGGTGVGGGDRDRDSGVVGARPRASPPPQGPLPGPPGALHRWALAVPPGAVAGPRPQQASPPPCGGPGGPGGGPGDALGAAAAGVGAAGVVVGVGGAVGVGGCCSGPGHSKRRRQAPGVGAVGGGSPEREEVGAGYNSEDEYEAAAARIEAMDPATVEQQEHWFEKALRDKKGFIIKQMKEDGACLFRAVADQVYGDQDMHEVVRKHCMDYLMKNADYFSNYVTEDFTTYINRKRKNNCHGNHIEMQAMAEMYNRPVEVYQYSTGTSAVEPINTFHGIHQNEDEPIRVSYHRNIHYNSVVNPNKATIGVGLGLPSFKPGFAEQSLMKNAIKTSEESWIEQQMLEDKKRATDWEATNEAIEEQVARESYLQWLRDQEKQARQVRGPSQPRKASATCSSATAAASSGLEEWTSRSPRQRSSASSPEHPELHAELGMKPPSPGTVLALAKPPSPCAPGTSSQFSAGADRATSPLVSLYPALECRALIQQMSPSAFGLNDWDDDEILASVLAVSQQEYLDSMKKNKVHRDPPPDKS
Summary of the method: as §1

Measured: log2 ratio of Biotin-Ahx-Ub-VS probe labelling

Cc1ccc(CC(NC(=O)CCl)c2ccccn2)cc1.Cl (centres undefined)
inactive: [1] -0.831 | [2] 0.249 | [3] -0.525 | [4] -0.0559 | [5] 0.165 | [6] -0.348 | [7] -0.0206 | [8] 0.0988 | [9] -0.157
